A short description of test [1]: binders of probe aFSTL3 on microarray, primary screen, stem cell growth factor project, biochemical, small-molecule microarray, fluorescence 635/667 (AID 1064).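 Note: measures binding of the biotinylated anti-FSTL3 antibody to printed compounds.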 Conditions: higher = more signal.
Test [2] in a line: binders from COS7 lysate, DM2A8 probe, primary screen, torsin A project, cell lysate, small-molecule microarray, fluorescence 635/667 (AID 1065). The conditions noted are these: higher = more signal, COS7 lysate expressing mutant human TOR1A.
The nature of test [3]: binders of probe aFGF2 on microarray, primary screen, stem cell growth factor project, biochemical, small-molecule microarray, fluorescence 635/667 (AID 1067).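 Note: measures binding of biotinylated aFGF2 protein to printed compounds on slides; z-score merges feature fluorescence and signal-to-noise across triplicate slides.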 The conditions noted are these: higher = more signal.
Test [4] can be described thus: binders of probe aFGF10 on microarray, primary screen, stem cell growth factor project, biochemical, small-molecule microarray, fluorescence 635/667 (AID 1071).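 Note: score merges 667 nm spot intensity and signal to noise from triplicate slides.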 Conditions: higher = more signal.
Test [5] addresses Neurogenic locus notch homolog protein 2 (Homo sapiens) (UniProt Q04721). In words: Notch2 binders on small-molecule microarrays, primary screen, biochemical, small-molecule microarray, 635 nm fluorescence, stem cell growth factors (AID 1073). Conditions: Notch2 binding, higher = more signal.
Test [6] deals with Pro-neuregulin-1, membrane-bound isoform (Homo sapiens) (UniProt Q02297). In words: NRG1 binders on small-molecule microarrays, primary screen, psychiatric disease protein project, biochemical, small-molecule microarray, fluorescence 635/667 (AID 1075).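 Note: score combines 667 nm spot fluorescence with signal to noise.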 Conditions: NRG1 binding, 635 nm fluorescence, higher = more signal.
For test [7], the system named is Neuregulin-1 EGF-like domain. Description: binders of neuregulin-1 EGF-like domain, primary screen, biochemical, small-molecule microarray, 635 nm fluorescence (AID 1081).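 Note: binding of the protein to compounds printed on small-molecule microarray slides.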 Conditions: small-molecule microarray binding, higher = more signal.
Test [8] can be described thus: FRG1 promoter luciferase signal modulators, primary screen, FRG1 inhibition for FSHD, cell-based, C2C12 myotubes, firefly/Renilla luciferase, luminescence (AID 1084). Conditions: higher = more signal, called active from +8 up or from −8 down.
Test [9] in a line: binders of probe aFST on microarray, primary screen, stem cell growth factor project, biochemical, small-molecule microarray, fluorescence 635/667 (AID 1086).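 Note: score merges 667 nm fluorescence with signal-to-noise of each printed compound spot.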 Conditions: higher = more signal.
A short description of test [10]: binders of probe aHhip on microarray, primary screen, stem cell growth factor project, biochemical, small-molecule microarray, fluorescence 635/667 (AID 1087).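 Note: score merges spot fluorescence at 667nm with spot signal to noise ratio.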 The conditions noted are these: higher = more signal.
For test [11], the system named is PRMT1 (protein arginine N-methyltransferase 1). In words: PRMT1 binders on small-molecule microarrays, primary screen, biochemical, small-molecule microarray, 635 nm fluorescence (AID 1088).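 Note: binding of Prmt1 protein to compounds spotted on small-molecule microarray slides.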 The conditions noted are these: small-molecule microarray binding, higher = more signal.
Test [12] can be described thus: yeast growth modulation, basal conditions, primary screen, YJM789 clinical isolate, OD600, 24 h (AID 1089).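 Note: growth of clinical yeast isolate S. cerevisiae YJM 789 seeded 1000 cells per well; test concentration not given here.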 Conditions: S. cerevisiae YJM789 growth, higher = more signal, called active from +8 up or from −8 down.
A short description of test [13]: fission yeast growth modulation, primary screen, strain 972, OD600, 24 h, no modulator (AID 1090).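 Note: basal condition with compound alone and no growth modifier present; test concentration not given here.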 Conditions: S. pombe 972 growth, higher = more signal, called active from +8 up or from −8 down.
Test [14] in a line: S. cerevisiae growth modulation with rapamycin, primary screen, strain BY4716, OD600, 96 h (AID 1091). Note: test concentration not given here. Conditions: higher = more signal, called active from +8 up or from −8 down.
In test [15] the target is Torsin-1A-interacting protein 2 (Homo sapiens) (UniProt Q8NFQ8). Description: LULL1 binders on small-molecule microarray, primary screen, cell lysate, human LULL1 lysate, 635/667 nm fluorescence (AID 1092).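 Note: probe is lysate of COS7 cells overexpressing human LULL1; score merges per-feature 667 nm fluorescence with signal-to-noise.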 Conditions: hLULL1 lysate binding, 635 nm fluorescence, higher = more signal.
The nature of test [16]: E. coli growth modulation, two-sided OD650, primary screen, E. coli filamentation project, strain DRC41, 24 h (AID 1093).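 Note: MC1000 strain lacking acrAB efflux and sulA so SOS filamentation is blocked; test concentration not given here.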 Conditions: OD650, 24 h, higher = more signal, called active from +8 up or from −8 down.
A short description of test [17]: small-molecule microarray binders of probe aLefty2, primary screen, biochemical, biotinylated probe, 635/667 nm fluorescence (AID 1094).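 Note: score merges spot fluorescence near 667 nm with spot signal-to-noise ratio.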 Conditions: higher = more signal.
For test [18], the system named is Noggin (protein binding on small-molecule microarray). In words: Noggin binders on small-molecule microarray, primary screen, biochemical, 635/667 nm fluorescence (AID 1095).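 Note: score merges 667 nm feature fluorescence with signal to noise over triplicate slides.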 The conditions noted are these: 635 nm fluorescence, higher = more signal.
The target of test [19] is Neurogenic locus notch homolog protein 3 (Homo sapiens) (UniProt Q9UM47). Description: NOTCH3 binders on small-molecule microarray, primary screen, biochemical, 635/667 nm fluorescence (AID 1096). The conditions noted are these: NOTCH3 binding, 635 nm fluorescence, higher = more signal.
Test [20] is described as follows: small-molecule microarray binders of probe aEGFR, primary screen, biochemical, biotinylated probe, 635/667 nm fluorescence (AID 1097).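 Note: probe is a biotinylated anti-EGFR antibody binding compounds printed on slides; score combines fluorescence near 667 nm and signal to noise of each spot.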 Conditions: higher = more signal.

Molecules are shown by their SMILES. Calls of active or inactive are those of the source.

Chain of Neurogenic locus notch homolog protein 2 (Homo sapiens) (Q04721 whole entry, looked up, canonical isoform): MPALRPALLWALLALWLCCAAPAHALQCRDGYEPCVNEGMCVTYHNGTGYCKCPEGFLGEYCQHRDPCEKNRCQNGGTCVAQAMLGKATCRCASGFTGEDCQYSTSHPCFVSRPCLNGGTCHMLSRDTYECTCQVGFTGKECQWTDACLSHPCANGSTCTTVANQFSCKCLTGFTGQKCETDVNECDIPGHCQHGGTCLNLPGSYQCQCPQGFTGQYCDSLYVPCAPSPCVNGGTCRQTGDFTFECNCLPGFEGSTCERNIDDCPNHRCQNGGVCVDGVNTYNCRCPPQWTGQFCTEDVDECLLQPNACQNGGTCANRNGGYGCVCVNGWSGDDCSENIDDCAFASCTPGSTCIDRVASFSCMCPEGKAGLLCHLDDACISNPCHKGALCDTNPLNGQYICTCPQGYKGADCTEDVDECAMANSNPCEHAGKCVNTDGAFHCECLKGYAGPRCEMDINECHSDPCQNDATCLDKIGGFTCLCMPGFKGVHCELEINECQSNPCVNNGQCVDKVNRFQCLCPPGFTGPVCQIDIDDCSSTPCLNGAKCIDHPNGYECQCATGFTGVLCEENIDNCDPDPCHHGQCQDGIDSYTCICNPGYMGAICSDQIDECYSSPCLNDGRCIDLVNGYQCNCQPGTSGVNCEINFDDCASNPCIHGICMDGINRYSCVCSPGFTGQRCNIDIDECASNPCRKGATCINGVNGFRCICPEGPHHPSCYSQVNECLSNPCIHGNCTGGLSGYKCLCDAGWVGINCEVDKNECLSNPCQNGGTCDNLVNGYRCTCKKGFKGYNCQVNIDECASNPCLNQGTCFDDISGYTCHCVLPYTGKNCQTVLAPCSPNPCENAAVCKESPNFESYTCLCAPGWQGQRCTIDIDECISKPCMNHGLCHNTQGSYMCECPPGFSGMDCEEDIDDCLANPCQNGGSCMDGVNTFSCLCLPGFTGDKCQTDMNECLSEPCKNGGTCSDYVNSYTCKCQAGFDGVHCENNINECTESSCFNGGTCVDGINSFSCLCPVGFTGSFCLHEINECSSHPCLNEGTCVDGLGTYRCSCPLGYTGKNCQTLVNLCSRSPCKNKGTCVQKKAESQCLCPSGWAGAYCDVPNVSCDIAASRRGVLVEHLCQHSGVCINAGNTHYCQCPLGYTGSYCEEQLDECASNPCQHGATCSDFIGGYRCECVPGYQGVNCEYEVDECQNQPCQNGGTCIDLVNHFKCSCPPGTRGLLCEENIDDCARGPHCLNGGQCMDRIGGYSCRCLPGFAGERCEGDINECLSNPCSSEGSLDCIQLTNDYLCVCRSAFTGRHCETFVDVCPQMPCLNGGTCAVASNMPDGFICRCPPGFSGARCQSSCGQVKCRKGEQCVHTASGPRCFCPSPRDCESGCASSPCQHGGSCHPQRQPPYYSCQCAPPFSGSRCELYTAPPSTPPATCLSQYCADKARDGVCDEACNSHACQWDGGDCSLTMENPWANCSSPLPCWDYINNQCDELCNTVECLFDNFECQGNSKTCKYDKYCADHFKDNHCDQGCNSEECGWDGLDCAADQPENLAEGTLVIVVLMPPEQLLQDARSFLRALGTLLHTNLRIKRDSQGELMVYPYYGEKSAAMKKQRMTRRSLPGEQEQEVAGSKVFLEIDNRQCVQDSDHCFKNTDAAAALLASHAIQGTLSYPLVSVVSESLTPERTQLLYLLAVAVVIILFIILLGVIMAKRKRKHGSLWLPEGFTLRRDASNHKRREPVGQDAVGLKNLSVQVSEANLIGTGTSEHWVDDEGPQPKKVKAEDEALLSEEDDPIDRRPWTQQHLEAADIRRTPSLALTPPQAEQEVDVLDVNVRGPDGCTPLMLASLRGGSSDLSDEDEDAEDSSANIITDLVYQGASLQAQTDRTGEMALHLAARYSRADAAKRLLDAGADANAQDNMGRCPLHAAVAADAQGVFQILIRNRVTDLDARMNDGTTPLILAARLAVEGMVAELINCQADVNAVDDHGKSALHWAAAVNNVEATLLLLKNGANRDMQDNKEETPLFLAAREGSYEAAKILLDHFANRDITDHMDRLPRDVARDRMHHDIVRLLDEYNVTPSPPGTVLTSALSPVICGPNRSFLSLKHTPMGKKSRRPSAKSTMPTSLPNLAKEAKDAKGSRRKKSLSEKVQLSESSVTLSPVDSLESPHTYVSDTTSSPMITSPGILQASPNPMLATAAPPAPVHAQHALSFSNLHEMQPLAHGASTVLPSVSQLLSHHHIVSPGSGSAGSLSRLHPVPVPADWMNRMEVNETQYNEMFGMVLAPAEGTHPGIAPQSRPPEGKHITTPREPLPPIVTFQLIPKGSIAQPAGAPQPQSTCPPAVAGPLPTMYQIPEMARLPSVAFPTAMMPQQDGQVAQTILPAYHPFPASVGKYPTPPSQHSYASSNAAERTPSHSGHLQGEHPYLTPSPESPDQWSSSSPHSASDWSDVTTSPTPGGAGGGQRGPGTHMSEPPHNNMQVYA
Chain of Torsin-1A-interacting protein 2 (Homo sapiens) (Q8NFQ8 whole entry, looked up): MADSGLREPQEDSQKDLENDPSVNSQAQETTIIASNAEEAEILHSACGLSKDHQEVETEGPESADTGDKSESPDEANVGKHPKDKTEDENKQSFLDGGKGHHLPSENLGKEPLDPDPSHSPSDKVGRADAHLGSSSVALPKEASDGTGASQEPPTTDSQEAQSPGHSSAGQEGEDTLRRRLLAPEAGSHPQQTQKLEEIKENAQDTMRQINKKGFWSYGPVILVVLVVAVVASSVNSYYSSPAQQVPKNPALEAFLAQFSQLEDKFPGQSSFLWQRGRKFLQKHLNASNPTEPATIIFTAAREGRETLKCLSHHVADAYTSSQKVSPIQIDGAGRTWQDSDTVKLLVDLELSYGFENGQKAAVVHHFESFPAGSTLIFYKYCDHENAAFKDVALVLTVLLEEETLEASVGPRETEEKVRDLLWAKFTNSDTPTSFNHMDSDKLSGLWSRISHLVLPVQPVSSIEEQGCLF
Chain of Pro-neuregulin-1, membrane-bound isoform (Homo sapiens) (Q02297 whole entry, looked up, the tested form may be a part, canonical isoform): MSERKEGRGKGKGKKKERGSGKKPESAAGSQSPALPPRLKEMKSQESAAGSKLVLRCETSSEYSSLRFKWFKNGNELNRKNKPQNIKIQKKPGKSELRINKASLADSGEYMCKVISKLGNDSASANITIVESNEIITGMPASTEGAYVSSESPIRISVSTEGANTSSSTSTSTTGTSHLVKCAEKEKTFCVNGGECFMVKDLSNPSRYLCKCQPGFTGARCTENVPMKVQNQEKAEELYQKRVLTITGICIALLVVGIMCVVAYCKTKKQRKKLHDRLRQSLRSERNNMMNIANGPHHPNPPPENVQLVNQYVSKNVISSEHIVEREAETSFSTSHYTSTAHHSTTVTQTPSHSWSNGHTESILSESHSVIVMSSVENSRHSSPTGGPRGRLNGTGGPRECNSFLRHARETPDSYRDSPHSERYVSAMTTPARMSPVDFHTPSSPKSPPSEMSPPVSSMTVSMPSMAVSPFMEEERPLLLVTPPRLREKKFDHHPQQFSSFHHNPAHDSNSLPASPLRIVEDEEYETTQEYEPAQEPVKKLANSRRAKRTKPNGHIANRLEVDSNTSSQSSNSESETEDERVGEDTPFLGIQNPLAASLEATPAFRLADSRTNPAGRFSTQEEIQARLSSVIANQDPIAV

For `C=CCN1C(=O)[C@]2(COC(c3ccc(OCCCO)cc3)=N2)Cc2ccccc21`, the composite z-score in test [1] amounted to 0.842; in test [2], 0.33; in test [3] it was 0.136; in [4], 0.115; in test [5], 0.595; in [6], 0.977. The composite z-score in test [7] is 1.08; in test [9] it was 0.258; in test [10], -0.3; in test [11] it was 1.36; in test [15] it was 3.21; in test [17], 0.0914. The composite z-score in test [18] was 0.044; in test [19], 0.801; in test [20], -0.163. Also, the z-score in test [8] was -0.664 (inactive); in test [12], -2.32 (inactive); in test [13], -5.3 (inactive); in [14], -1.78 (inactive); in test [16], 1.09 (inactive).

For `CC(C)C(O)C1C=CC2C(=O)N(C)C(=O)C2N1N1CCCCC1` (stereo not given), the composite z-score in test [1] is -0.201; in test [2], -0.145; in [3], -0.0412; in test [4] it was 0.651; in test [5] it was 1.51; in test [6] it was 0.856. Further, the composite z-score in test [7] is 1.24; in test [9], 0.772; in [10], -0.0391; in [11] it was 0.594; in [15], 3.58; in [17], 0.169. Moreover, the figures for the composite z-score in test [18], in test [19] and in test [20] were 0.315, 0.217 and 0.0635, respectively. Moreover, the z-score in test [8] is 0.554 (inactive); in test [12], 0.252 (inactive); in [13], 0.891 (inactive); in test [14], -0.199 (inactive); in test [16] it was -1.46 (inactive).

As for `O=C1OCC=C[C@H]2OC34C=CCN(c5ccc6ccccc6c5)C(=O)[C@H]3N(CCO)C(=O)[C@@H]4[C@@H]12` (stereo not given in full), the composite z-score in test [1] is 0.982; in test [2], -2.22; in test [3] it was -0.166; in test [4], -0.361; in test [5] it was -1.4; in test [6], 1.7. For the same molecule, the composite z-score is 1.39 in [7]; -0.127 in [9]; -0.27 in test [10]; 0.491 in test [11]; 0.951 in test [15]; -0.0841 in test [17]. For the same molecule, the composite z-score was -1.58 in test [18], -0.127 in [19] and -0.281 in test [20]. Further, the z-score in [8] is 1.18 (inactive); in [12], 0.689 (inactive); in [13] it was 0.0739 (inactive); in test [14], -0.409 (inactive); in test [16], -0.746 (inactive).

Consider `C=C(C(=O)CC[C@H](OC(=O)c1cccnc1)c1ccccc1OCCO)C(C)C`, for which the composite z-score in test [1] is 0.0323; in test [2], 1.78; in [3], -0.133; in test [4] it was 0.636; in [5], 0.0984; in test [6] it was -0.124. In addition, the composite z-score in [7] was 0.962; in test [9], 0.106; in [10] it was -0.204; in test [11] it was 1.53; in test [15], 1.58; in test [17], 0.0692. The composite z-score in test [18] was 1.71; in test [19], 0.423; in [20], 0.0004. In addition, the z-score is 0.276 (inactive) in test [8]; -2.6 (inactive) in [12]; -0.267 (inactive) in test [13]; -0.598 (inactive) in test [14]; -0.0377 (inactive) in test [16].

For `O=C(NCCN1CCOCC1)[C@@H]1c2ccccc2C(=O)N(Cc2cc(F)cc(C(F)(F)F)c2)[C@H]1c1ccc(CO)cc1`, the composite z-score in test [1] is -0.0058; in test [2], 1.09; in [3] it was -0.188; in test [4], -0.71; in test [5], -0.987; in test [6], 1.25. Also, the composite z-score in [7] is 0.591; in [9], -0.234; in test [10], -0.199; in [11], 1.54; in test [15] it was 3.05; in [17], -0.22. Besides, the composite z-score is 0.935 in test [18], 0.58 in [19] and -0.149 in [20]. Also, the z-score in [8] is -0.0497 (inactive); in [12], -0.718 (inactive); in test [13], -0.447 (inactive); in test [14], -0.405 (inactive); in test [16], -0.356 (inactive).

For the origin of these results see PubChem BioAssay.
